# Assay results published in the supplement of paper PMC11417369.
# ± gives the standard deviation of the averaged measurements. In all, about 25,000 sequences were measured (“ln(normalized median fluorescence intensity)”: median about 7.9, highest 2% from about 11 on). The entries come from a sample that favours the highest values as a whole.
# Tested on: PfAP2-I AP2 domain 3 (GST-tagged)
# Assay: gcPBM binding intensity (ln(normalized median fluorescence intensity)); higher = stronger DNA binding
# How it was run: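 In this array assay, P. falciparum DNA-binding domains with a GST tag, expressed in E. coli, were applied for 1 h to primer-extended double-stranded 36-bp intergenic genomic probes and negative controls on an Agilent 4 × 180k array. Bound protein was visualised with Alexa488 anti-GST antibody at 488 nm. Binding intensity is the highest Masliner-normalised natural-log median intensity across replicate spots of either probe orientation.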
row,Sequence,gcPBM binding intensity (ln)
1,AATAAAGAAGAAGAAAGTACACATTTCACAAAGGGG [XGTACX_site1308],8.23 ± 0.21
2,AATATATATATATGTGCACACATATATAATATGTAT [CACACA_site716],9.2 ± 0.58
3,TATTTATGCACGCGTGCACACACATATGAAAAAAGG [CACACA_site9090],11.1 ± 0.59
4,TTTTATTTTTTTAAATGTACACATATTAATGTAAGG [XGTACX_site319],7.92 ± 0.3
5,TTTTAATATATAGAGTAACAAATTTGTCTATTAATA [CACACA_negctrl_site1495],7.5 ± 0.58
6,TACATTTCATTGTAATCATAAAAAATAAAGAAAAAA [XGTACX_negctrl_site542],7.58 ± 0.61
7,AAATAAAATTATAATACATGCATACATACATATATA [TGCATGCA_site69],7.9 ± 0.54
8,TAAATATAAAAATGCACACACACAAAAAAAAAAAAA [CACACA_site895],8.88 ± 0.085
9,TAGGCGTTTAATAAAAGTACCCACACATATATTATT [XGTACX_site1932],7.68 ± 0.49
10,TTATTTTTGTTTTGAAGTACAAAAAAATATATTCTT [XGTACX_site6416],7.63 ± 0.34
11,TATTTCACTTTTTGTCTGCACTAAAATTTTATGGTA,9.46 ± 0.32
12,TTTAACTTTTATATAACACACATATTGTAATTATGT [CACACA_site6486],7.92 ± 0.33
13,TGTATGTTATATACAACACACAAAAAAAAACAAGTT [CACACA_site301],7.62 ± 0.7
14,CATTATAAAAAATAAAAAAGAAATAATTGTATATGC [CACACA_negctrl_site478],7.77 ± 0.68
15,ACAAGACAGATATATACACACATACATACATACATA [CACACA_site7472],8.12 ± 0.64
16,ATATTATATTTCTTTTGTACATATTATATAATATAT [XGTACX_site7198],8.1 ± 0.56
17,TTTGTGGTTACATGTGCACACACTTATTTCGTTCTT [CACACA_site1435],9.38 ± 0.4
18,TGCCATCATATCATAGGTACACAAACATATAAAGAA [XGTACX_site4137],8.22 ± 0.82
19,CATAACATAAAATAGGTGCACAAAAATTGTAATTGA,11.37 ± 0.021
20,TAAAATAAAAATATAGTGCACAGATTTTGATATTTT [GTGCAC_site9696],11.2 ± 0.23
21,TTTTTTTTTTTTTTTGTGCACAATTATTTCAATTTT [GTGCAC_site9884],10.9 ± 0.79
22,TTTGTTCTTTTTGAAGTGCACTGAAATATAACAAAA,11.3 ± 0.16
23,TACAGAAATTTATATATATATATATATATATATATA [XGTACX_negctrl_site209],9.39 ± 0.54
24,TATATATATATGTGCACACATAATAAAAAAAAAAAT [CACACA_site3831],10.3 ± 0.11

row,Sequence,gcPBM binding intensity (ln)
1,TAAATTTATGGACACACACACATATATATATATATA [CACACA_site4620],9.45 ± 0.35
2,AAAAAAAAAAAACACACACACACACCCAAATATATA [CACACA_site150],7.91 ± 0.2
3,ATATTTTTTTTTTTCACACACATTTATATTGTATTA [CACACA_site5695],8.01 ± 0.79
4,AAAAAAAAAAAAAAGGTGCAAATAAATTAACCTTAT,11.4 ± 0.44
5,ATTGTGCACTTATATGCACACATTTTAGTTTTTTTT [CACACA_site2028],11.4 ± 0.69
6,TTCAATAGGTATAATTGTACTTAATAATATATTGTT [XGTACX_site8363],7.53 ± 0.42
7,TATTCGTGCAATAATGGTACACTTATAAATTATTCA [XGTACX_site1430],10.7 ± 0.71
8,TTTTGTAAAAAGAAAAATTAGAATATATCGTATATA [XGTACX_negctrl_site617],7.19 ± 0.45
9,TATATTAATAAAGGTACTACACGGAAATGGAAATAT [XGTACX_site7760],8.58 ± 0.67
10,ATATACACTTAATTTTTTATAAAAAAAAATTTATAT [CACACA_negctrl_site498],7.66 ± 0.43
11,ATATATATATATGTTTATTTATTTGAACGATTGTGG [CACACA_negctrl_site828],9.4 ± 0.56
12,TATGGATAAATAAATACACACATAAATTTAAATATA [CACACA_site1282],7.57 ± 0.61
13,AAATAAATACATAATACATGCATATTTAATATATAG [TGCATGCA_site135],7.93 ± 0.25
14,AATTATATAAGCCACGCATGTGTGCATAAAAATACA [TGCATGCA_site114],11.1 ± 0.34
15,TTTTTTGTTATGCGGGTGCATATAATAATGTGATGA,10.9 ± 0.89
16,TATTAATAATTAAGTTGTACATTAATTAATATACTG [XGTACX_site6994],7.46 ± 0.41
17,CATATATAAAATATATGTACTTATAGAACATAATTT [XGTACX_site1936],7.3 ± 0.35
18,TATATATTAAAAATAGTGCAAAATAATATATATATA [GTGCAC_site9716],10.78 ± 0.021
19,TATGCAATAAAATATACACACAATATACTTATATAT [CACACA_site7691],7.87 ± 0.4
20,TTATATGCATAAAAAGGTACACATATATAAATAAAT [XGTACX_site6894],8.23 ± 0.4
21,GGGAATATAAGTACACGATAATATGTGATAAGGTCT [CACACA_negctrl_site1502],8.28 ± 0.86
22,TTTGTGTATATATAATGTACATTATATTTTTATTAT [XGTACX_site6506],8.13 ± 0.45
23,AAAAATAATGCACATATATATAATATGTATATGTAT [CACACA_negctrl_site443],11 ± 0.6
